The supplement of paper PMC10849652
About 7,900 targets were measured; listed, in parts, are those with a hit and a random draw of the rest. About 0.6% of all pairs of compound and target were hits. Unmarked numbers belong to inactive results.

What was measured:
Experiment in all cases: log2 fold change, soluble protein after heating vs DMSO (PISA); higher = thermal stabilisation; K562 cells, 10 uM, 30 min; active = over 0.2 and 3.5 SD of the protein, either way, in both replicates (recomputed)
[1] = compound: CC1=C(C=C(C=C1)NC(=O)C2=CC(=CC=C2)C(C)(C)C#N)NC3=CC4=C(C=C3)N=CN(C4=O)C
How it was run: (§1)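 K562 cells at 2×10^6 cells/mL were exposed to 10 μM compound for 30 min, then aliquots were heated for 3 min across 48°C-58°C, pooled, and extracted in PBS containing 0.5% NP-40 at 4°C. The supernatant after 21,000xg for 90 min was taken as soluble protein and measured by TMTpro 16plex LC-MS/MS with channel sums equalised. Thermal stability is reported relative to control samples, with values from duplicates. Fold changes are given on a log2 scale.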

[2] = compound: CC1=C(C=C(C=C1)NC(=O)C2=CC(=CC=C2)N(C)C)NC(=O)C3=CC=C(C=C3)O
How it was run: as §1

[3] = compound: CC1=CC=C(C=C1)SC2=C3C=C(SC3=CN=C2)C(=O)N
How it was run: as §1

[4] = compound: CC1=NC(=CC=C1)C2=C(N=C(N2)C(C)(C)C)C3=CC4=NC=CN=C4C=C3
How it was run: as §1

Nexturastat A = compound: CCCCN(Cc1ccc(C(=O)NO)cc1)C(=O)Nc1ccccc1 [Nexturastat A]
How it was run: as §1

vemurafenib = compound: CCCS(=O)(=O)Nc1ccc(F)c(C(=O)c2c[nH]c3ncc(-c4ccc(Cl)cc4)cc23)c1F [vemurafenib]
How it was run: as §1

[5] = compound: CCCS(=O)(=O)Nc1ccc(F)c(C(=O)c2c[nH]c3ncc(Cl)cc23)c1F
How it was run: as §1

[6] = compound: CCCc1cc(C)[nH]c(=O)c1CNC(=O)c1cc(-c2ccnc(N3CCN(C)CC3)c2)cc2c1cnn2C(C)C
How it was run: as §1

givinostat = compound: CCN(CC)Cc1ccc2cc(COC(=O)Nc3ccc(C(=O)NO)cc3)ccc2c1 [givinostat]
How it was run: as §1

barasertib = compound: CCN(CCCOc1ccc2c(Nc3cc(CC(=O)Nc4cccc(F)c4)[nH]n3)ncnc2c1)CCOP(=O)(O)O [barasertib]
How it was run: as §1

Chain of UniProt O95363 (O95363 whole entry, looked up): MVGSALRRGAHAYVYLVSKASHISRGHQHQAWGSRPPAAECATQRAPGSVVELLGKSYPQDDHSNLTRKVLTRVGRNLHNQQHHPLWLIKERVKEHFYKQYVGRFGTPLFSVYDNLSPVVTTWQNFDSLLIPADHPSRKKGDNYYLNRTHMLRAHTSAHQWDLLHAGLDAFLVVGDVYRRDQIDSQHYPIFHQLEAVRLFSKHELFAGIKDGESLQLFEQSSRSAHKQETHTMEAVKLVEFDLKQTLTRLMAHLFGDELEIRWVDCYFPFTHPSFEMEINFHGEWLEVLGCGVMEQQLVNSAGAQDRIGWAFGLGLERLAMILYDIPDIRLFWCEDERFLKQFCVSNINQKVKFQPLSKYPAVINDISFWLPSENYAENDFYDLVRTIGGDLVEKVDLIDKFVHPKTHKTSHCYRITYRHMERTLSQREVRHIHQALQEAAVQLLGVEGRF
Chain of UniProt P30519 (P30519 whole entry, looked up): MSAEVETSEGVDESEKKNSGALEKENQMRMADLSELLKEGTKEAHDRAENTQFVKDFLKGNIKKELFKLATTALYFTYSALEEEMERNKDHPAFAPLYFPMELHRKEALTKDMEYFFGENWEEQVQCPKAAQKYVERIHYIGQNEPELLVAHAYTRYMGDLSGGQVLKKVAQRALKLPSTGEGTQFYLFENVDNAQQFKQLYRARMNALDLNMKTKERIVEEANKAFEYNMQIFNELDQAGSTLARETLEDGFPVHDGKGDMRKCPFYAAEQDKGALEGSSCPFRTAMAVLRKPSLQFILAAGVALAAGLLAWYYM
Chain of UniProt P52789 (P52789 whole entry, looked up): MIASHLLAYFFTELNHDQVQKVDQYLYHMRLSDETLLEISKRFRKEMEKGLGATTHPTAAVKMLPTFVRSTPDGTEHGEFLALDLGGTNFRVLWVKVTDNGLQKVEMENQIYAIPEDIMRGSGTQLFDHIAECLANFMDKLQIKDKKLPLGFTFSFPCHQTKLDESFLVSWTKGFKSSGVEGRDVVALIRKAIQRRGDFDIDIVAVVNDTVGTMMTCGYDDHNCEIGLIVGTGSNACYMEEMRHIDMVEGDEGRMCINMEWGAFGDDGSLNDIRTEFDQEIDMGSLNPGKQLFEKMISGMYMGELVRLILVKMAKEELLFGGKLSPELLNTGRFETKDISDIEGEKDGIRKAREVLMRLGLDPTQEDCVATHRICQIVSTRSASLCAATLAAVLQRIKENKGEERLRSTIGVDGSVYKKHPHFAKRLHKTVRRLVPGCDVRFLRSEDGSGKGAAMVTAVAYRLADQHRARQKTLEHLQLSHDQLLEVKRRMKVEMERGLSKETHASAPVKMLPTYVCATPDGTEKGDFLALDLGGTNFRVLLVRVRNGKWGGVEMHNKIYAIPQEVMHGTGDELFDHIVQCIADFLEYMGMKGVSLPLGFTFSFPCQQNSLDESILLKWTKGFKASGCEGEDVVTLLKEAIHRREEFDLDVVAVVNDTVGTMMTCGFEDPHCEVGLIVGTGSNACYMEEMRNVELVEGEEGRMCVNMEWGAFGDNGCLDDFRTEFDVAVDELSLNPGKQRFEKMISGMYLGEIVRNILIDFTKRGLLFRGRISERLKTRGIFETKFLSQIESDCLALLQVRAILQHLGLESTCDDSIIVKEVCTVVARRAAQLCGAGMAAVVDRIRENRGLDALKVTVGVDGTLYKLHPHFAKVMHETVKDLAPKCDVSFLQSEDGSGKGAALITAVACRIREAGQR
Chain of UniProt P52597 (P52597 whole entry, looked up): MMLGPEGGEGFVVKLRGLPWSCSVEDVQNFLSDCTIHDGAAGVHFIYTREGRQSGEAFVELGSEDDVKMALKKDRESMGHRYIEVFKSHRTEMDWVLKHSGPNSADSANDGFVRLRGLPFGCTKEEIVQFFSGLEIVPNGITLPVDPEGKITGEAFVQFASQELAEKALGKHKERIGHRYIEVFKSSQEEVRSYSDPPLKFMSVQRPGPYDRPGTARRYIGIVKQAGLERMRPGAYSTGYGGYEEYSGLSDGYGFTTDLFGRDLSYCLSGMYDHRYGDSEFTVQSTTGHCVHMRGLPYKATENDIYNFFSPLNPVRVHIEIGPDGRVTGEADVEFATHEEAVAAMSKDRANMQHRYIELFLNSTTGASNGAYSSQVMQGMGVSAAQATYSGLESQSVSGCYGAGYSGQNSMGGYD
Chain of UniProt Q9UK99 (Q9UK99 whole entry, looked up): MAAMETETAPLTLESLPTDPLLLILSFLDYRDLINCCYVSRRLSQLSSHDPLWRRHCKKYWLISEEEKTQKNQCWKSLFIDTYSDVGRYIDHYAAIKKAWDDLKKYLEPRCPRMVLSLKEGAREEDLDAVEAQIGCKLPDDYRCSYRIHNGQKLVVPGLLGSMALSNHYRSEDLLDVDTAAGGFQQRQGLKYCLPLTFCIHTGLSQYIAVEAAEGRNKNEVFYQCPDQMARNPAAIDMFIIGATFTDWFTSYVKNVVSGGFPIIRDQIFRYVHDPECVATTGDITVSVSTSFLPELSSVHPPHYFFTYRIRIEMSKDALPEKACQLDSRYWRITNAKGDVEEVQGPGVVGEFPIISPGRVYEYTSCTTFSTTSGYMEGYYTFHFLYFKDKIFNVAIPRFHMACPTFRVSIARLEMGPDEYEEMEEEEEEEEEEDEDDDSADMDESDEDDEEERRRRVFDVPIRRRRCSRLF
Chain of UniProt Q8N2G8 (Q8N2G8 whole entry, looked up): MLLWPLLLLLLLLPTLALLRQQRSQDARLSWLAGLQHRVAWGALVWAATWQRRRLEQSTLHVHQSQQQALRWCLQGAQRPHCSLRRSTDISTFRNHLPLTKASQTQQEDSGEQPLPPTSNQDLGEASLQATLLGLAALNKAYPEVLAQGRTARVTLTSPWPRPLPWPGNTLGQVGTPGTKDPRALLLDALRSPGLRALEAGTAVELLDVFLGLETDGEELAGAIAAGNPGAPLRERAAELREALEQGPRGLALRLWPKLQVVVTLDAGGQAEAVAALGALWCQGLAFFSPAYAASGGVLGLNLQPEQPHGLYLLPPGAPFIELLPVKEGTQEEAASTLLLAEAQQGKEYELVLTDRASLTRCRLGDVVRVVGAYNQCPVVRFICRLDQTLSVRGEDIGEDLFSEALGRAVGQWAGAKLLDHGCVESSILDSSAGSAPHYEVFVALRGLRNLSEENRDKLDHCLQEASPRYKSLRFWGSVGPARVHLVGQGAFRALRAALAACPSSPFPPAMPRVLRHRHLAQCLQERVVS
Chain of UniProt Q8WXD5 (Q8WXD5 whole entry, looked up): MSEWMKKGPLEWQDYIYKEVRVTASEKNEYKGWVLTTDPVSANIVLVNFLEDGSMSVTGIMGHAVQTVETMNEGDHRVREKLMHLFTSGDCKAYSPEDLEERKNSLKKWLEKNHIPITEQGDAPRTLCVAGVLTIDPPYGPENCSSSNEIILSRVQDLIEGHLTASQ
Chain of UniProt P36915 (P36915 whole entry, looked up): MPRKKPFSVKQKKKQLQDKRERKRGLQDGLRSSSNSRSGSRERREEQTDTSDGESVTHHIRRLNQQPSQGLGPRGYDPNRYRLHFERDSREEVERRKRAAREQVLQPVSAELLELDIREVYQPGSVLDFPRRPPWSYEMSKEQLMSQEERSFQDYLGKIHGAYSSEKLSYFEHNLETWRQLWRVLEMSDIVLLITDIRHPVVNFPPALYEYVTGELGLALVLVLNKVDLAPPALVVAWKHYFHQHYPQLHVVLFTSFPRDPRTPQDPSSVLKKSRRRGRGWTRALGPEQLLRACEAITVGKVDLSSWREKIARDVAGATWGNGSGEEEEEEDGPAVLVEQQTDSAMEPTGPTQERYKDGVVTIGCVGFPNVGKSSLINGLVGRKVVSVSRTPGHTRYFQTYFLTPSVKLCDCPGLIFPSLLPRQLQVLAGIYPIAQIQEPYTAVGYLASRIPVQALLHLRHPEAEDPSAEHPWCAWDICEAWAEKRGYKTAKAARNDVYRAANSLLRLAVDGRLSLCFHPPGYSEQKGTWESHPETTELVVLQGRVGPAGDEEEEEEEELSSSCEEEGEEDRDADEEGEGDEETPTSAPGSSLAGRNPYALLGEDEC
Chain of UniProt P62879 (P62879 whole entry, looked up): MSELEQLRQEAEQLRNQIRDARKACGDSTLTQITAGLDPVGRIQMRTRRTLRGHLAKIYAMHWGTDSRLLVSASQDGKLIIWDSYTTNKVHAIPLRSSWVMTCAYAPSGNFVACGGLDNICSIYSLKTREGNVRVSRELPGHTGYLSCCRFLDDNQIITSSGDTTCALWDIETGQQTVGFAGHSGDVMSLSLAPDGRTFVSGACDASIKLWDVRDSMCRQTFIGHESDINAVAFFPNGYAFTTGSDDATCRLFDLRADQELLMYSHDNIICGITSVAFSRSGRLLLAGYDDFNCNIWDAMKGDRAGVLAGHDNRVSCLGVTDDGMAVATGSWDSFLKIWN
Chain of UniProt P60520 (P60520 whole entry, looked up): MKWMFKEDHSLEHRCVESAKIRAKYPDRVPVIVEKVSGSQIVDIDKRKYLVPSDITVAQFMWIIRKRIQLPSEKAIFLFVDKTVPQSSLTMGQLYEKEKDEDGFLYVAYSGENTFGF
Chain of UniProt P14324 (P14324 whole entry, looked up): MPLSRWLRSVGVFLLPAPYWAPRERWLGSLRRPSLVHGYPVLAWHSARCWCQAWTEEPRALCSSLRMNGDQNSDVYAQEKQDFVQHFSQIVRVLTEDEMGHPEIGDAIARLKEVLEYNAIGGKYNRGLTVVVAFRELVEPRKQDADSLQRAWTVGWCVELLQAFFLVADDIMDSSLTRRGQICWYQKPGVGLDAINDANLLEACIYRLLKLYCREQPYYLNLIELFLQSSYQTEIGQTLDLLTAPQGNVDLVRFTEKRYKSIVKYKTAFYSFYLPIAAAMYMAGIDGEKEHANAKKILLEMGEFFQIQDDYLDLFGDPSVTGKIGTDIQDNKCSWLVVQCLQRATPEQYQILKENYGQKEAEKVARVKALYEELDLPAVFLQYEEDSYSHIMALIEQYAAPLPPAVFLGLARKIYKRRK
Chain of UniProt Q9Y3D6 (Q9Y3D6 whole entry, looked up): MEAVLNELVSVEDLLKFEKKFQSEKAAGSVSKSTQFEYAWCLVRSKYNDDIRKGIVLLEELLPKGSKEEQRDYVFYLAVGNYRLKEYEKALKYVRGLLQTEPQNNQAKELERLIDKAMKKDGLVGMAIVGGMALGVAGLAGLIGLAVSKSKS

Row | Target | log2 fold change [1] | log2 fold change [2] | log2 fold change [3] | log2 fold change [4] | log2 fold change (Nexturastat A) | log2 fold change (vemurafenib) | log2 fold change [5] | log2 fold change [6] | log2 fold change (givinostat) | log2 fold change (barasertib)
1 | HDGFL2 (UniProt Q7Z4V5) | -0.281 (active) | 0 | -0.006 | 0.049 | 0.063 | -0.022 | 0.007 | -0.078 | 0.049 | 0.037
2 | GLIPR2 (UniProt Q9H4G4) | 0.156 | -0.152 | -0.054 | -0.032 | 0.062 | 0.092 | -0.014 | 0.028 | 0.009 | 0
3 | HSPA8 (UniProt E9PK54) | 0.023 | 0.034 | -0.123 | 0.006 | 0.227 | -0.036 | 0.026 | -0.098 | 0.167 | -0.023
4 | GDPD1 (UniProt Q8N9F7) | 0.003 | -0.135 | 0.022 | -0.07 | -0.026 | 0.022 | -0.081 | 0.099 | -0.046 | 0.001
5 | GNB2 (UniProt P62879) | 0.11 | 0.018 | -0.053 | -0.018 | -0.023 | 0.044 | 0.036 | 0.012 | -0.019 | -0.042
6 | HMOX2 (UniProt P30519) | 0 | -0.06 | 0.036 | -0.019 | -0.023 | 0.034 | 0.012 | 0.097 | 0.015 | 0.042
7 | FBL (UniProt P22087) | -0.039 | 0.062 | -0.146 | -0.077 | 0.243 | -0.11 | -0.058 | 0.165 | 0.138 | -0.106
8 | FIS1 (UniProt Q9Y3D6) | -0.024 | 0.006 | 0 | 0 | -0.018 | 0.048 | -0.046 | -0.009 | -0.014 | -0.027
9 | GNL1 (UniProt P36915) | 0.019 | -0.014 | 0.032 | 0.036 | -0.031 | -0.01 | 0.081 | 0.002 | -0.033 | 0.017
10 | HNRNPH2 (UniProt P55795) | 0.064 | -0.027 | 0.079 | 0.058 | 0.044 | 0.048 | 0.208 | 0.095 | 0.109 | 0.014
11 | IFT80 isoform 3 (UniProt Q9P2H3) | -0.023 | 0.038 | 0.004 | 0.005 | -0.021 | -0.042 | 0.039 | -0.013 | -0.104 | -0.004
12 | GALC (UniProt P54803) | 0.002 | -0.032 | 0 | -0.013 | 0.012 | -0.03 | -0.03 | -0.049 | 0.036 | 0.002
13 | FOXK1 (UniProt P85037) | 0.323 | -0.01 | -0.362 | -0.063 | -0.091 | 0.097 | 0.182 | -0.129 | -0.025 | -0.221
14 | IDH3A (UniProt P50213) | -0.029 | -0.003 | 0.031 | 0.015 | -0.084 | 0.009 | -0.009 | -0.014 | -0.06 | -0.006
15 | HBQ1 (UniProt P09105) | 0.053 | -0.14 | 0.025 | 0.052 | -0.028 | -0.013 | 0.004 | -0.012 | -0.043 | 0.038
16 | GABARAPL2 (UniProt P60520) | -0.01 | 0.023 | 0.067 | 0.188 | -0.122 | 0.026 | 0.051 | -0.03 | 0.03 | 0.007
17 | GNAI3 (UniProt P08754) | 0.125 | -0.012 | -0.07 | -0.021 | 0.072 | 0.037 | -0.025 | 0.069 | -0.263 (active) | 0
18 | FBXO3 (UniProt Q9UK99) | -0.042 | -0.08 | 0 | -0.018 | -0.043 | -0.089 | -0.025 | -0.057 | 0.049 | -0.043
19 | HNRNPC isoform 2 (UniProt P07910) | 0.276 | -0.074 | -0.349 | -0.045 | 0.449 | -0.055 | -0.191 | 0.028 | 0.241 | -0.095
20 | GALNT11 (UniProt Q8NCW6) | 0.011 | 0.049 | -0.024 | -0.041 | -0.032 | 0.009 | -0.035 | -0.002 | 0.027 | 0.118
21 | GYS1 (UniProt P13807) | 0.057 | -0.04 | -0.068 | -0.13 | 0.515 | 0.052 | -0.01 | 0.091 | 0.108 | -0.033
22 | HK2 (UniProt P52789) | -0.257 (active) | -0.028 | 0 | 0.019 | 0.017 | 0.003 | 0.027 | -0.041 | -0.016 | 0.051
23 | GEMIN6 (UniProt Q8WXD5) | -0.049 | -0.05 | 0.014 | 0.015 | 0.134 | 0.073 | -0.001 | 0.008 | -0.088 | -0.053
24 | GPKOW (UniProt Q92917) | 0.053 | -0.033 | 0.062 | 0.055 | -0.106 | 0.009 | 0.07 | -0.058 | 0.084 | 0.027
25 | FARS2 (UniProt O95363) | 0.012 | -0.015 | -0.032 | 0.078 | 0.044 | 0.032 | 0.01 | -0.087 | -0.019 | 0.035
26 | HNRNPF (UniProt P52597) | 0.076 | -0.005 | -0.032 | -0.017 | 0.036 | 0.106 | 0.101 | 0.027 | 0.051 | 0.047
27 | GAPVD1 isoform 6 (UniProt Q14C86) | 0.004 | -0.041 | 0.046 | 0.019 | 0.025 | 0.007 | 0.13 | 0.047 | 0.047 | 0.034
28 | GHDC (UniProt Q8N2G8) | -0.028 | 0.057 | -0.03 | -0.021 | -0.113 | -0.041 | -0.044 | -0.011 | -0.025 | -0.008
29 | GOPC (UniProt Q9HD26) | 0.207 | 0.018 | -0.051 | -0.066 | 0.131 | 0.094 | -0.128 | 0.244 | 0.152 | -0.116
30 | FDPS (UniProt P14324) | -0.061 | -0.068 | 0.109 | -0.077 | 0.068 | 0.034 | -0.001 | -0.005 | 0.156 | 0.081
